Source: PubChem BioAssay
In the library only some 2.7% were active in any assay of this set; here they are far more common.
GLP-1R agonist = activates the human GLP-1 receptor; P43220; HEK293 GLP-1R CRE-luciferase, luminescence, 4-6 h; cells express a hypersensitive GLP-1R form; Potency, µM (titrated, usually from 45.6 µM), without a hit: at the top dose activation, most hits filed as activators; actives 0.007% (n = 380,000); further: % of control where 0% means no effect
Target sequence (P43220 whole entry, looked up): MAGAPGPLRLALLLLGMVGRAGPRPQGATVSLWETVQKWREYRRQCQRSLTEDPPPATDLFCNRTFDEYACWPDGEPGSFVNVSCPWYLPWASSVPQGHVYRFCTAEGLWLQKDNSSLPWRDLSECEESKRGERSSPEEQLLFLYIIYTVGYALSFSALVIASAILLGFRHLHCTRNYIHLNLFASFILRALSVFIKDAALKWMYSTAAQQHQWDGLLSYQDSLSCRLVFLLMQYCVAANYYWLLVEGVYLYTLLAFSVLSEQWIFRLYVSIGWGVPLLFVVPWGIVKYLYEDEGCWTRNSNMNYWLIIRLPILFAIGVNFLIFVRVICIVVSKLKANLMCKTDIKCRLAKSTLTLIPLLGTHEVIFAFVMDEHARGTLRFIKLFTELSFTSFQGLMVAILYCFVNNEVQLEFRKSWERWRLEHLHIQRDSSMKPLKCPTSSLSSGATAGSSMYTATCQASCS
HEK293 tox = cytotoxicity counter-screen for GLP-1 receptor inverse agonists; HEK293 cAMP-luciferase reporter cells, luminescence, 24 h; Potency, µM (series often up to 38.3 µM), inactives show at the highest dose activity change, negative = inhibition, hits mostly inhibitors; actives 0.13% (n = 410,000); AID 624418;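 further: loss of luciferase light is scored as toxicity; on the % scale 0 is the no-effect control and ±100 the full control effect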
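Here, cytotoxicity is scored as loss of luminescence. The MLSMR collection was tested on cells seeded in medium containing 10% Nu serum, with a 24 hr compound exposure preceded by 12 hours of culture.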
a7 integrin act = activates integrin-mediated alleviation for muscular dystrophy | actives 0.064% (n = 350,000) | Potency, µM (series often up to 38.3 µM), for the others: at the top dose activation, hits mostly activators | alpha7betagal myoblasts, beta-gal FDG fluorescence, 48 h;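 further: 100% = response of the positive control SU9516; nearly all actives have a fitted effect of over 60% in size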
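Alpha7betagal+/- myoblasts (passage 13) were plated 16-24 hr, then exposed to compounds (1:260 dilution of DMSO stock) for 48 hours at 37C. After MPER lysis, β-galactosidase reporter activity was read as FDG fluorescence (ex 480/em 540) after 30 minutes.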
GLP-1R inv ag = inverse agonists of human GLP-1 receptor. Potency, µM (titrated, usually from 38.3 µM), inactives show at the top dose activity change, negative = inhibition, most hits filed as inhibitors. actives 1.6% (n = 410,000). HEK293 GLP-1R CRE-luciferase, luminescence, 24 h; GLP-1R form is constitutively active; further: on the % scale 0 is the no-effect control and ±100 the full control effect; nearly all actives have a fitted effect of over 55% in size
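HEK293 cells stably co-expressing a cAMP-responsive luciferase reporter and constitutively active GLP-1R were seeded, incubated 12 h, then exposed to compounds for 24 h at 37 C. Luminescence was read 12 min after detection reagent; inverse agonists lower signal.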
BRCA1 expr up = increases BRCA1 expression | MCF7-BRCA1-FFLuc reporter, luminescence, 48 h; response scale: scaled: vehicle 0%, 10 µM genistein 100% | Potency, µM (top dose mostly 46.1 µM), inactives show top-dose activation, actives largely listed as activators | actives 1.1% (n = 380,000); further: nearly all actives have a fitted effect of over 80% in size
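Quantitative HTS in MCF7 cells stably reporting BRCA1 expression via firefly luciferase. Compound treatment lasts 48 h at 37 °C in phenol-red free MEM. Activation is expressed relative to genistein at 10 microM and DMSO.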
An asterisk follows results filed as active; ? = inconclusive; nt = not tested or not shown; [ ] = another dose, or the depositor's remark. The call rests on the fitted dose curve; in most records, active means well fitted curve in the direction sought with a large enough effect; inconclusive means small, poorly fitted or top-dose-only effect, or another doubt; inactive means no such curve, though single readings can be large; an effect the other way counts as inactive or inconclusive. Potency means the concentration at half of the fitted maximal effect.

SMILES	GLP-1R agonist	HEK293 tox	a7 integrin act	GLP-1R inv ag	BRCA1 expr up
CCOC(=O)c1cccc(NC(=O)CCc2c(C)nn(-c3ccc(N4CCOCC4)nn3)c2C)c1	nt	3%	nt	-5%	-5%
Cc1ccc2oc(C(=O)N3CCCCCC3)c(C)c2c1	31%	14%	45%	?	5.6µM*
O=C(N/N=C/c1ccccn1)NC12CC3CC(CC(C3)C1)C2	25%	-5%	?	-25%	4µM*
O=C(Nc1ccc(Oc2ccccc2)nc1)C1CCN(Cc2ccccc2)CC1	-3%	-27%	-39%	11µM*	-11%
CCc1ccc(Cn2c(CNS(=O)(=O)c3ccc([N+](=O)[O-])cc3)nc3cccnc32)cc1	nt	-21%	nt	-6%	nt
CCCC(c1nnnn1Cc1ccc(OC)cc1)N1CCN(c2ccccc2OC)CC1 (configuration not stated)	16%	0%	5%	10µM*	-30%
Cc1ccccc1NC(=S)NC(=O)C1CCCCC1	1%	?	-21%	8.9µM*	25%
COc1ccc(N(C(=O)c2ccccc2C)S(=O)(=O)c2ccc(C)cc2)cc1	nt	-3%	nt	10µM*	nt
CCOC(=O)C1(Cc2cccc(Cl)c2)CCCN(C(=O)c2ccnn2C)C1 (configuration not stated)	-4%	0%	2%	-5%	16%
CCOC(=O)N1CCc2c(sc3c2c(=O)n(Cc2ccccc2)c(=O)n3Cc2cc(C)ccc2C)C1	nt	5%	nt	7%	nt
CC(=O)Nc1cnc(-c2cc(C)c(O)c(C)c2)cn1	26%	-26%	nt	15%	8.9µM*
Cc1sc2ncn(CCn3cnc4sc(C)c(C)c4c3=O)c(=O)c2c1C	-1%	-11%	-39%	5µM*	-22%
Cc1ccc(C(=O)C(C)OC(=O)C2CCN(c3ccc(C(F)(F)F)cn3)CC2)cc1 (configuration not stated)	10%	7%	-2%	10µM*	-16%
CCOc1ccc(C2=Nn3c(nnc3-c3ccc(OC)cc3)SC2)cc1	10µM*	-18%	-32%	0%	-94%
Nc1nc(N)nc(COc2ccccc2)n1	14%	4%	16%	9%	4.5µM*
Cc1cccc(C)c1NC(=O)C(C)c1ccc(-c2ccccc2)c(F)c1 (configuration not stated)	-13%	-4%	-47%	10µM*	-61%
Oc1ccc(Nc2ncnc3ccccc23)cc1	-6%	5%	0%	15%	17%
COc1cc(OC)c(NC(=O)CSc2cc(=O)n(C)c3ccc(Cl)cc23)cc1Cl	0%	2%	nt	7%	-5%
O=C(Nc1ccc(F)c(Cl)c1)Nc1nnc([C@H]2C[C@H](O)[C@@H](CO)O2)s1	-6%	2%	nt	5%	11µM*
CC1C/C(=C/c2ccncc2)C(=O)/C(=C/c2ccncc2)C1 (configuration not stated)	-9%	?	-23%	?	-75%
CCn1c(CNC(C)=O)nnc1SCC(=O)c1ccc(Br)cc1	2%	16%	17%	13%	3%
CC1CN(C(=O)N2CCC(C(=O)NCCCc3ccccc3)CC2)c2cc(Cl)ccc2O1 (configuration not stated)	nt	-20%	nt	?	nt
O=C(NC(=S)Nc1ccccc1)c1cccs1	12%	?	0%	-28%	5.6µM*
FC(F)(F)c1nc(N2CCCC2)ncc1-c1nnnn1-c1ccc(Cl)cc1	-1%	-26%	-34%	7.1µM*	-38%
COc1cc(/C=N/n2cnnc2)ccc1OCc1ccc(C)cc1	16%	-10%	-23%	27%	10µM*
SMILES	GLP-1R agonist	HEK293 tox	a7 integrin act	GLP-1R inv ag	BRCA1 expr up
CSc1ccccc1-c1nc(-c2ccncc2)no1	19%	19%	?	32%	3.2µM*
O=S(=O)(NC(=NCc1ccccc1)c1ccc(F)cc1)c1ccc(Cl)cc1	-5%	-1%	-20%	11µM*	-18%
CCCCNc1c(-c2cccc(SC(C)CC)c2)nc2ccc(Cl)cn12 (configuration not stated)	8%	1%	10%	10µM*	-18%
O=C(c1cc(-c2ccc(Cl)c(Cl)c2)on1)N1CCOCC1	4%	?	4%	16%	1.3µM*
Cc1ccc(C(=O)c2c(N)c(C(=O)Nc3cccc(C(F)(F)F)c3)c3ccccn23)cc1	nt	3%	nt	11%	nt
O=C(COc1ccccc1C(=O)Nc1ccccc1)Nc1ccc2ccccc2c1	nt	nt	nt	nt	-44%
Cc1nc2n(c(=O)c1CCN1CCC(c3noc4cc(F)ccc34)CC1)CCC[C@@H]2O	0%	nt	nt	nt	2%
CCc1ccc(NC(=S)NC(=O)c2c(-c3ccccc3Cl)noc2C)cc1	11%	-7%	13%	10µM*	-16%
C[C@@H]1C[C@H]2[C@@H]3CCC4=CC(=O)C=C[C@]4(C)[C@@]3(F)C(O)C[C@]2(C)[C@@]1(O)C(=O)CO (some centres not stated)	nt	nt	nt	nt	-21%
Cc1cccc(C(=O)N2CCc3cc(CNC(=O)c4ccnn4C)ccc32)c1	nt	-1%	nt	-1%	nt
O=C(c1ccc(F)cc1)C(CCCCCC(CN1CCOCC1)C(=O)c1ccc(F)cc1)CN1CCOCC1 (configuration not stated)	-1%	-15%	-62%	10µM*	-45%
Cc1ccccc1NC(=O)C(=O)NCC1(c2ccccc2)CCCC1	nt	-2%	nt	-29%	nt
O=C(NCc1ccc(Cl)cc1)C1CCN(c2nn3cc(-c4ccc(F)cc4)nc3s2)CC1	nt	2%	nt	4%	nt
COc1cc(Nc2ncc3c(n2)CCN(Cc2cc(Br)cs2)C3)cc(OC)c1	nt	-4%	nt	?	nt
COc1ccc(-n2c(=O)c3c(c4cc(OC)ccc4n3C)n(Cc3cccc(OC)c3)c2=O)cc1	0%	8%	nt	5%	-3%
COc1cccc(-c2cc(C(=O)N3CCCCC3C)no2)c1 (configuration not stated)	24%	13%	1%	?	2.8µM*
CC(Oc1ccccc1)C(=O)Nc1c(C(=O)Nc2cccc(F)c2)oc2ccccc12 (configuration not stated)	0%	-6%	nt	4%	-5%
CCOc1ccc(NC(=O)CCc2nc3cccnc3n2-c2ccccc2)cc1	nt	-2%	nt	17%	nt
Cc1cc(N2CCC(C)CC2)nc2ccc(NC(=O)CCC(=O)N3CCN(c4ccccc4F)CC3)cc12	nt	-20%	nt	?	nt
COc1ccc([C@H]2N[C@]3(CCCN(Cc4ccc(C(F)(F)F)cc4)C3=O)[C@H]3C(=O)N(Cc4ccccc4)C(=O)[C@@H]23)cc1	-2%	-20%	2%	?	6%
CCOC(=O)[C@H](CCc1ccccc1)N[C@@H](C)C(=O)N(CC(=O)O)C1Cc2ccccc2C1	-6%	nt	nt	nt	nt
Cc1onc(-c2ccccc2)c1CNC(=O)Nc1cccc(Cl)c1	13%	-7%	-48%	8.9µM*	-45%
CCOC(=O)c1c(S(=O)(=O)N2CCN(c3cccc(C(F)(F)F)c3)CC2)c(C)n(C)c1C	nt	-1%	nt	2%	nt
Cc1cc2oc(=O)cc(COC(=O)c3n[nH]c4ccccc34)c2cc1C	-2%	12%	16%	19%	70%
CN(C)/C=C1\SC(=S)N(c2ccc(F)cc2)C1=O	1%	?	?	9%	62%
COc1ccc(C(=O)C2CCCN(Cc3ccc4nonc4c3)C2)c(OC)c1 (configuration not stated)	5%	1%	-34%	10µM*	-14%
O=C(Cc1cccc(C(F)(F)F)c1)NCC(c1ccco1)N1CCCCC1 (configuration not stated)	2%	-2%	-22%	?	-9%
